# Reference: PubChem BioAssay (NCI)
# About 83,000 compounds went through this panel and 20% of them were active in at least one assay; those are over-represented in the sample as a whole.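 Single-concentration screen, 48 h exposure, 96-well plates. Endpoint: percent growth. Below 10 = active.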 A number with no mark means an inactive call. Activity calls are given as the source filed them.
# Test system: OVCAR-5 ovarian
# Test: NCI-60 one-dose screen, 48 h (100 = growth as untreated, 0 = no growth, -100 = all killed)
# Details: 10 µM unless noted
# Description: Growth inhibition of the OVCAR-5 human tumor cell line is measured as a screen for anti-cancer activity. Cells are grown in 96 well plates and exposed to the test compound for 48 hours. Compounds are tested at a single concentration, which is 10^-5 M for most compounds. The reported endpoint is percent growth (GI% or GIPRCNT), where numbers from 0 - 100% represent growth inhibition, and numbers from -100% - 0 represent cell death. For example, a value of 40 represents 60% growth inhibition. A value of 0 means no net growth occurred over the course of the experiment. A value of -40 indicates 40% of cells at the beginning of the experiment died by the end of the experiment. A value of -100 means all cells are dead at the end of the experiment.
# NCI-60 Human Tumor Cell Lines Screen was performed using the standard one-dose NCI protocol, which is described in more detail at https://dtp.cancer.gov/discovery_development/nci-60/default.htm.
# Compounds with GIPRCNT values below 10 were considered active. Activity score was based on GIPRCNT using the following formula: […]
# Score is 0 for GIPRCNT values of 100 or above, 50 for GIPRCNT values of 0, and 100 for GIPRCNT values of -100.
row,SMILES,growth
1,C=CCn1c(SCC(=O)c2ccccc2)nnc1-c1c[nH]c2ccccc12,103%
2,CNC(=O)c1cc(-c2ccc(NC(=O)Nc3ccc(N4CCOCC4)c(C(F)(F)F)c3)cc2)nc2cccnc12,91.4%
3,COc1cc(/C=C/C(=O)c2ccc(C(F)(F)F)cc2)ccc1Oc1nc(NCCO)nc(N2CCOCC2)n1,101%
4,N[C@@H](Cc1cn(-c2c3ccccc3nc3ccccc23)nn1)C(=O)O,99.2%
5,Clc1ccc2oc3c(OCCCn4ccnc4)c4ccccc4nc3c2c1,73.5%
6,O=c1[nH]c2ccc(Cl)cc2cc1CSc1ccccc1Nc1nccc(-c2ccc(Cl)cc2)n1,114%
7,COc1cccc(OC)c1-c1nnn(C)c1C(=S)N1CCN(c2ccc([N+](=O)[O-])cc2Cl)CC1,91.6%
8,O=C(N/N=C/c1ccc([N+](=O)[O-])s1)c1[nH]c2ccc(Br)cc2c1-c1ccccc1,27.9%
9,COc1ccc(-c2cc(C(=O)N=Nc3c(O)[nH]c4ccccc34)c3ccccc3n2)cc1OC,91%
10,O=C(N/N=C/c1ccco1)c1[nH]c2ccc(Br)cc2c1-c1ccccc1,36.7%
11,Clc1ccc2c(NCCCn3ccnc3)c3oc4ccccc4c3nc2c1,38.2%
12,CN1C(=O)N(c2ccccc2)C2N=C(N/N=C/c3ccccc3)SC21 (stereo not given),35.1%
13,Nc1c(C(=O)Nc2ccc(C(F)(F)F)cc2)sc2nc(-c3cnccn3)cc(-c3cccs3)c12,102%
14,CC(O)C(NC(=O)C1CCCN1C(=O)CNC(=O)C1CC(=O)NCC(=O)NC(Cc2c[nH]c3ccccc23)C(=O)NC(Cc2ccc(O)cc2)C(=O)NCC(=O)NC(CO)C(=O)NC(CCC(N)=O)C(=O)NC(Cc2c[nH]c3ccccc23)C(=O)N1)C(=O)NCC(=O)NC(CCC(N)=O)C(=O)NC(CCCNC(=N)N)C(=O)NC(CC(=O)O)C(=O)O (stereo not given),110%
15,CCCCN1C(=O)/C(=c2\sc3n(c2=O)C2C(NN=3)N(CC)C(=O)N2CC)c2cc(Cl)ccc21 (stereo not given),92.7%
16,CS(=O)(=O)c1ccc(-n2cc(/C=C/C(=O)c3ccc(NC(=O)CO[N+](=O)[O-])cc3)c(-c3ccc(Cl)cc3)n2)cc1,97.7%
17,COC(=O)c1ccc(NC(=S)N2CCc3ccc([N+](=O)[O-])cc3C2)cc1O,103%
18,Cn1ccnc1C(=O)/C=C/c1ccc(NC(=O)Nc2ccc(Cl)cc2)cc1,110%
19,Nc1cc(-c2c[nH]c3ccc(Cl)cc23)nc2cc(-c3c[nH]c4ccc(Cl)cc34)nn12,59.7%
20,Cc1nc(-c2cc3ccccc3oc2=O)ccc1C(=O)/C=C/c1ccc(Cl)c(Cl)c1,113%

row,SMILES,growth
1,O=C(NNc1nc2cc(F)ccc2n2c(CN3CC4(COC4)C3)ccc12)c1cnccn1,38.1%
2,CCOC(=O)c1sc(N)c(C(=O)OCC)c1C,67.6%
3,CCCSc1nc(Nc2ccc(/C(C)=N\NC(N)=S)cc2)c(C#N)c(-c2ccc(OC)cc2)n1,94.5%
4,COc1cc(-c2nc3ccc(-c4nnc(SCC(=O)Nc5ccc(C(=O)/C=C/c6ccc(Cl)cc6)cc5)o4)cc3[nH]2)cc(OC)c1OC,99.2%
5,NS(=O)(=O)c1cccc(Nc2nc(SCC(=O)c3ccc(Cl)cc3)nc3ccccc23)c1,116%
6,O=C1Nc2cc(Cl)ccc2/C1=C\c1ccc(OCc2ccc([N+](=O)[O-])cc2)cc1,93.3%
7,CCOc1ccc2nc(NC(=O)c3ccc(C(F)(F)F)cc3)sc2c1,105%
8,COc1cccc(-c2nn(-c3ccccc3)cc2-c2ccnc(N3CCN(C(=O)Nc4ccc(F)cc4)CC3)c2)c1,97.6%
9,[Cl][Ru].c1ccc(-c2cc(-c3ccccn3)nc(-c3ccccn3)c2)cc1.c1ccc(-c2ccnc3c2ccc2c(-c4ccccc4)ccnc23)cc1,18.3%
10,COc1ccccc1/C=C/C=N/NC1=NC2C(S1)N(C)C(=O)N2C (stereo not given),52.3%
11,CCOC(=O)c1sc(NCC(=O)Nc2cccc([N+](=O)[O-])c2)c(C(=O)OCC)c1C,-13.7% (active)
12,CN(C)CCCOc1c2ccccc2nc2c1oc1ccc(Cl)cc12,12.4%
13,CN1CCN(Cc2ccc(NC(=O)c3cncc(C#Cc4cnc5ccc(N6CCSCC6)nn45)c3)cc2C(F)(F)F)CC1,-22.4% (active)
14,Cn1ccnc1C(=O)/C=C/c1ccc(NC(=O)Nc2ccccc2)cc1,14.8%
15,COc1ccc(C(=O)/C=C/c2ccc(OCc3ccc(Cl)cc3)c(OC)c2)cc1OC,100%
16,Cn1cc(-c2cc(N)n3nc(-c4cn(C)c5ccc(Cl)cc45)cc3n2)c2cc(Cl)ccc21,107%
17,Cc1c(NC(=O)CSc2nc3sc4c(c3c(=O)n2-c2ccc(Cl)cc2)CCCC4)c(=O)n(-c2ccccc2)n1C,99.6%
18,COc1ccc(CNS(=O)(=O)/N=C2\NC(=O)NC2=C(Cl)Cl)cc1,37.2%
19,O=C(CSc1nc2sc3c(c2c(=O)n1-c1ccc(Cl)cc1)CCCC3)N/N=C/c1ccc(F)cc1,106%
20,CCN1C(=S)N(c2ccccc2)C2NC(=O)N(/N=C/C=C/c3ccccc3OC)C21 (stereo not given),97.7%
